# Measured values published in paper PMC7862700, “An all-to-all approach to the identification of sequence-specific readers for epigenetic DNA modifications on cytosine”.
# What was measured:
# Test in all cases: DAPPL (digital affinity profiling via proximity ligation, sequencing); 10 mM Tris-HCl pH 7.5, 50 mM NaCl, 1 mM DTT, 4% glycerol, room temperature, 30 min; GST-TFs on glutathione beads, 16-mer random dsDNA library, 0.1% formaldehyde crosslink after washing; high values mean tight binding
# Details in all cases: protein: recombinant; tags: N-terminal GST; dsDNA, one strand shown
# FLI1 = biological target: T1, FLI1 (Homo sapiens, UniProt Q01543 1-452)
# T1 sequence: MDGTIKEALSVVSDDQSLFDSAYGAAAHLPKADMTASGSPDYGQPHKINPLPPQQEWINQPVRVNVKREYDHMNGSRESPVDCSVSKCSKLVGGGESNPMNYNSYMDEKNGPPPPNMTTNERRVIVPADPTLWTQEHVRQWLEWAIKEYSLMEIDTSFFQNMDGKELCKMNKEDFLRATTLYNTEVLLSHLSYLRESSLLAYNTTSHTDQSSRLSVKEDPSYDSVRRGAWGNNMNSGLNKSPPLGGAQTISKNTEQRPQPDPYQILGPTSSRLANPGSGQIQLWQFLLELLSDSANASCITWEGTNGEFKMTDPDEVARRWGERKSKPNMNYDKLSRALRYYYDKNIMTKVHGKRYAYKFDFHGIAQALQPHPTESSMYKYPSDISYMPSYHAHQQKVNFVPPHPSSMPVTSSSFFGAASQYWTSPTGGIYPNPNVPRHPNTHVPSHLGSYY
# Outline: (§1)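 Human transcription factors fused to GST were expressed in yeast, captured on glutathione beads, given DNA barcodes and pooled with a GST-only negative control. Pools were incubated with 200 nmole of a 16-mer random double-stranded DNA library in Tris/NaCl/DTT/glycerol buffer at room temperature for 30 min. They were then washed, crosslinked with 0.1% formaldehyde, proximity-ligated (BsaI/T4 ligase, 1 h, 37 °C), PCR-amplified and sequenced on an Illumina NextSeq500. Binding signal is each 6-mer's read frequency for a factor divided by its frequency for the GST control.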
# ELK1 = biological target: T2, ELK1 (Homo sapiens, UniProt P19419 1-428)
# T2 sequence: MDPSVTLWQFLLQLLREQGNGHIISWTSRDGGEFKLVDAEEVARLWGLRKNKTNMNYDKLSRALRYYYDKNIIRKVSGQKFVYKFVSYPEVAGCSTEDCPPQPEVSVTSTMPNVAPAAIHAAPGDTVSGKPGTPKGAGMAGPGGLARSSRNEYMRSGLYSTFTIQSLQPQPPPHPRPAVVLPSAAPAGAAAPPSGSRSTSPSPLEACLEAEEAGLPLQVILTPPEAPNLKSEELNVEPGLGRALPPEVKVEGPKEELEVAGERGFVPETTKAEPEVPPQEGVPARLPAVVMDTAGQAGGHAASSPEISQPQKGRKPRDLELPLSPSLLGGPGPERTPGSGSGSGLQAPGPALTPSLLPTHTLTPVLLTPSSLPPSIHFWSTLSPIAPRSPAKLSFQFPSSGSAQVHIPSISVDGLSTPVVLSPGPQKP
# Outline: as §1
# GABPA = biological target: T3, GABPA (Homo sapiens, UniProt Q06546 1-454)
# T3 sequence: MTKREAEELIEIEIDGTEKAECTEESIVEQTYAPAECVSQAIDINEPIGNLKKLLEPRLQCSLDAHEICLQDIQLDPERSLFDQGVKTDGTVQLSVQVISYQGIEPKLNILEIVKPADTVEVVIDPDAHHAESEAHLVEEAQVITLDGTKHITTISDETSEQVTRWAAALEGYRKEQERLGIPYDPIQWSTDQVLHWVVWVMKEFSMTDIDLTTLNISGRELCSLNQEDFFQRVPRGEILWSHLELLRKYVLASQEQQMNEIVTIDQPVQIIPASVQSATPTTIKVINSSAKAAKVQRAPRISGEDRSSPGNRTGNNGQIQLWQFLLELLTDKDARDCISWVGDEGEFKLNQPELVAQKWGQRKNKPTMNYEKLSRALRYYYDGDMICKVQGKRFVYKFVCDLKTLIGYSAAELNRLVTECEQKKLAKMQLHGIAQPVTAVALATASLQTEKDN
# Outline: as §1
# ERG = biological target: T4, ERG (Homo sapiens, UniProt P11308 1-479)
# T4 sequence: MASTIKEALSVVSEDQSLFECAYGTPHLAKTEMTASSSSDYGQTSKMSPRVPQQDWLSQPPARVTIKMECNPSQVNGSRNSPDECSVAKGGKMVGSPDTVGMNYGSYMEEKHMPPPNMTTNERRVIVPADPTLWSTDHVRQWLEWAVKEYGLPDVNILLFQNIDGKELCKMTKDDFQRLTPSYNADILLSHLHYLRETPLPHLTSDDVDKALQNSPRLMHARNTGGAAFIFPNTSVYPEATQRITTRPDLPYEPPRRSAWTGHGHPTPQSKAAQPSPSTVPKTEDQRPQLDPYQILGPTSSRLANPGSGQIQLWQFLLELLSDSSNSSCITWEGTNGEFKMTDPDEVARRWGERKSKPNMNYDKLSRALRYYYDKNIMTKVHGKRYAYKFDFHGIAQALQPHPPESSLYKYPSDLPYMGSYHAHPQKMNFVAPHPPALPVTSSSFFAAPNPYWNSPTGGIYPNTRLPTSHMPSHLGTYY
# Outline: as §1
# ELF1 = ELF1 (Homo sapiens, UniProt P32519 1-619)
# Sequence of ELF1 (P32519 whole entry): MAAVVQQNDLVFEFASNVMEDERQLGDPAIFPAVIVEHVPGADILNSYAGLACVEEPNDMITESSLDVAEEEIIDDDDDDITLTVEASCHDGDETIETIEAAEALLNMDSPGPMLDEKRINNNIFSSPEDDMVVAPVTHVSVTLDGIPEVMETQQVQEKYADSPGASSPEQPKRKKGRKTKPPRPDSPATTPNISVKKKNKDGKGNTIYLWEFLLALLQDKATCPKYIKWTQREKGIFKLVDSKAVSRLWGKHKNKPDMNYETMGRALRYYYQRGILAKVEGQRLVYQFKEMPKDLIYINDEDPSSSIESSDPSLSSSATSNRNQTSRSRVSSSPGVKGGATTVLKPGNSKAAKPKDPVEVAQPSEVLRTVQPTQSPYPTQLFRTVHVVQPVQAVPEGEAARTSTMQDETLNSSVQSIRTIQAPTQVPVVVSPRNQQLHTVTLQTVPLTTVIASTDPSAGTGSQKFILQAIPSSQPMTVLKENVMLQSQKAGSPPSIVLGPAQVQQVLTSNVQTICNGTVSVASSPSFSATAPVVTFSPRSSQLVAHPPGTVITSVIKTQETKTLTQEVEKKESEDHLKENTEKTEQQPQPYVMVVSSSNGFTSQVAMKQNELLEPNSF
# Outline: as §1
# EHF = biological target: T5, EHF (Homo sapiens, UniProt Q9NZC4 1-300)
# T5 sequence: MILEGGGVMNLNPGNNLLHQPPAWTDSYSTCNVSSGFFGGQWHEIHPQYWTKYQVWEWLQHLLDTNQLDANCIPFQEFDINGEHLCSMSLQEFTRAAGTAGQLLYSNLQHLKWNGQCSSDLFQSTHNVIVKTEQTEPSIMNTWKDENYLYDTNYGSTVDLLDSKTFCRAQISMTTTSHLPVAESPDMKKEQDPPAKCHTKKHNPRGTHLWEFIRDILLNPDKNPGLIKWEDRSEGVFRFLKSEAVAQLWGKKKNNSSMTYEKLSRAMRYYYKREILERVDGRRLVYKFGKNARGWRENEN
# Outline: as §1
# SPI1 = SPI1 (Homo sapiens, UniProt P17947 1-270)
# Outline: as §1
# SPIB = SPIB (Homo sapiens, UniProt Q01892 1-262)
# Sequence of SPIB (Q01892 whole entry): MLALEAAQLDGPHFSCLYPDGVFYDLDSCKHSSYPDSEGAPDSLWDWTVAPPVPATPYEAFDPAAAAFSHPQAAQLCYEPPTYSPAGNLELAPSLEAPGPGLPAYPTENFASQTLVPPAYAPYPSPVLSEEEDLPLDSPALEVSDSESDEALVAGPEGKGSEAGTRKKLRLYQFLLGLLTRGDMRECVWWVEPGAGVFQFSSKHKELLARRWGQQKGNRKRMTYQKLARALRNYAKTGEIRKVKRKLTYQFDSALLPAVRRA
# Outline: as §1
# ELK3 = biological target: T6, ELK3 (Homo sapiens, UniProt P41970 1-407)
# T6 sequence: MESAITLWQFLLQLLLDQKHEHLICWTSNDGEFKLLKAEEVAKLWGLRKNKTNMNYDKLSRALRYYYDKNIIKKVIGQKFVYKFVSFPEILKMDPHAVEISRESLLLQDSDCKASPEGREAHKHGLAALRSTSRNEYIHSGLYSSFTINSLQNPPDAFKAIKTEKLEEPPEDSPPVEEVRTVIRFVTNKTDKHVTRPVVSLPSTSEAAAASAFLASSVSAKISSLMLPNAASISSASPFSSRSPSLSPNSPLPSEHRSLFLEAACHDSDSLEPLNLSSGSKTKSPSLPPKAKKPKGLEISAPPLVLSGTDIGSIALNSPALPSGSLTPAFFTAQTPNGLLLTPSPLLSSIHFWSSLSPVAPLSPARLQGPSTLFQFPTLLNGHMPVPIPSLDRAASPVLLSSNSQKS
# Outline: as §1
# FEV = biological target: T7, FEV (Homo sapiens, UniProt Q99581 1-238)
# T7 sequence: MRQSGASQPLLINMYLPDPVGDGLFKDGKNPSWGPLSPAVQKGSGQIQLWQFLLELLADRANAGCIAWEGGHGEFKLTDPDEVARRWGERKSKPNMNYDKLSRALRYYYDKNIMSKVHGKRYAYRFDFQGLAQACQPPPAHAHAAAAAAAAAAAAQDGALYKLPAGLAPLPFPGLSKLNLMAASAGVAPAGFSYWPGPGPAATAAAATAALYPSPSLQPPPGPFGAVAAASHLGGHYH
# Outline: as §1
# ETV5 = ETV5 (Homo sapiens, UniProt P41161 1-510)
# Sequence of ETV5 (P41161 whole entry): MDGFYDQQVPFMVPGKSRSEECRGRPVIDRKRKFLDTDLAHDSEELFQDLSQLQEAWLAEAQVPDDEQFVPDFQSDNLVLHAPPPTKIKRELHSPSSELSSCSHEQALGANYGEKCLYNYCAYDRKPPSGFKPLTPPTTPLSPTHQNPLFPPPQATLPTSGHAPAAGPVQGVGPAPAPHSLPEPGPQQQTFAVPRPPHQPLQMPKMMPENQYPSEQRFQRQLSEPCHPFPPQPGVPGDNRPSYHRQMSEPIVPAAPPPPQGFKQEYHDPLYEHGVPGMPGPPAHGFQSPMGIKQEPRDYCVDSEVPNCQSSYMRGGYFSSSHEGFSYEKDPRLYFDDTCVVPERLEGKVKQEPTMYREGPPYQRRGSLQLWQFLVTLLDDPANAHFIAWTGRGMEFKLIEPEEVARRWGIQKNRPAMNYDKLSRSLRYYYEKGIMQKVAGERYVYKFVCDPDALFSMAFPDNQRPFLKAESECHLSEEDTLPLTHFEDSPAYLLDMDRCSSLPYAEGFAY
# Outline: as §1
# SPIC = biological target: T8, SPIC (Homo sapiens, UniProt Q8N5J4 1-248)
# T8 sequence: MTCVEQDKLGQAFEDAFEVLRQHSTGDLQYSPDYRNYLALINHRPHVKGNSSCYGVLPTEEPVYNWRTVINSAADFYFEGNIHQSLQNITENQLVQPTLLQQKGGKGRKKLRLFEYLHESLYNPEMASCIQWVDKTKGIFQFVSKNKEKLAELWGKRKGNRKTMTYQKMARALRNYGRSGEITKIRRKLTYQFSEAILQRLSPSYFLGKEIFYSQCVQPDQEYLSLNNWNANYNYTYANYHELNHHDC
# Outline: as §1
# ELF4 = ELF4 (Homo sapiens, UniProt Q99607 1-663)
# Sequence of ELF4 (Q99607 whole entry): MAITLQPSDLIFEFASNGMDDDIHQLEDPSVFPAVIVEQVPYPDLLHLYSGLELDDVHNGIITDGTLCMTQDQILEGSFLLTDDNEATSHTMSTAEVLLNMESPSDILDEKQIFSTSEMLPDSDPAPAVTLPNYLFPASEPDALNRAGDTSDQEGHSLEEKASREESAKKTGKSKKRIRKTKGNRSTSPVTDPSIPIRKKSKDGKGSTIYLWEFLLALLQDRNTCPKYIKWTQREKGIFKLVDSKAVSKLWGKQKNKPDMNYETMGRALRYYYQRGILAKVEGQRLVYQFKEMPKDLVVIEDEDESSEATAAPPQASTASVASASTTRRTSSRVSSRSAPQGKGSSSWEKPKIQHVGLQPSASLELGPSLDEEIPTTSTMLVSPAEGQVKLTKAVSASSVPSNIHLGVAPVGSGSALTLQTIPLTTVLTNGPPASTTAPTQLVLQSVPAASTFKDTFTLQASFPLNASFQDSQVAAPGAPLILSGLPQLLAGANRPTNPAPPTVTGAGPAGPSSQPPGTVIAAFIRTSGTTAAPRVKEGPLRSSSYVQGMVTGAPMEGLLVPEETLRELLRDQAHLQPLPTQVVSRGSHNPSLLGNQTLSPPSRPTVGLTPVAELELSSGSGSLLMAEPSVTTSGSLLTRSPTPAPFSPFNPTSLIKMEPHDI
# Outline: as §1
# ELK4 = biological target: T9, ELK4 (Homo sapiens, UniProt P28324-2 1-405)
# T9 sequence: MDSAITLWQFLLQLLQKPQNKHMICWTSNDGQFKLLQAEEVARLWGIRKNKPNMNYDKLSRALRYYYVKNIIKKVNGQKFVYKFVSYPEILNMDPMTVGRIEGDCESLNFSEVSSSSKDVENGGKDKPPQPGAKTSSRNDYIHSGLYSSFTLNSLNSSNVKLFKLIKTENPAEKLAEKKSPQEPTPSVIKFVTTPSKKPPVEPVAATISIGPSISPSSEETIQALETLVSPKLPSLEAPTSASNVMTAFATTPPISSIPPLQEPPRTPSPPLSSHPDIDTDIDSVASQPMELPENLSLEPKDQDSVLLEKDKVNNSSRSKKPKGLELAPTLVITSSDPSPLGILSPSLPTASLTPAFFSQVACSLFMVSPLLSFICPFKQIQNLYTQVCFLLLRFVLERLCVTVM
# Outline: as §1
# ETV2 = biological target: T10, ETV2 (Homo sapiens, UniProt O00321 1-342)
# T10 sequence: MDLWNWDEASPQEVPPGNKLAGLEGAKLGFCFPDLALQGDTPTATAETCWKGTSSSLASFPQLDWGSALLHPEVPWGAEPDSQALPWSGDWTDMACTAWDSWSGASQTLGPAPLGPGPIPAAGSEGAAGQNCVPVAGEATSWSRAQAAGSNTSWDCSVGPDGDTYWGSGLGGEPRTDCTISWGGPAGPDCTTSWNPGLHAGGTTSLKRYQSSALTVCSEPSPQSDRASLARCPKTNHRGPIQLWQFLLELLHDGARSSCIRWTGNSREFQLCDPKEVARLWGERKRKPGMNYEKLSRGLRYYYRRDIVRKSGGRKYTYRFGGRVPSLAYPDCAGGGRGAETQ
# Outline: as §1
# ELF3 = biological target: T11, ELF3 (Homo sapiens, UniProt P78545 1-371)
# T11 sequence: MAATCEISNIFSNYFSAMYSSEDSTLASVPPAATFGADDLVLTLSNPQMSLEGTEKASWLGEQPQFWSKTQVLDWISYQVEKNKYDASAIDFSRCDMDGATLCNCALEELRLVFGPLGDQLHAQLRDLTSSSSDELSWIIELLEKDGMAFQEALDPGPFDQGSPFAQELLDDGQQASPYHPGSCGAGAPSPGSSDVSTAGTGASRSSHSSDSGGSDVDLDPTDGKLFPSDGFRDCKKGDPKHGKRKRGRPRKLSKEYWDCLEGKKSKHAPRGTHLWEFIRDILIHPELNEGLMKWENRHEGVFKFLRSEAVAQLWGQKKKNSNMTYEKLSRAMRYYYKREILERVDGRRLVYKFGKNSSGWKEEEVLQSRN
# Outline: as §1
# ETV1 = ETV1 (Homo sapiens, UniProt P50549 1-477)
# Sequence of ETV1 (P50549 whole entry): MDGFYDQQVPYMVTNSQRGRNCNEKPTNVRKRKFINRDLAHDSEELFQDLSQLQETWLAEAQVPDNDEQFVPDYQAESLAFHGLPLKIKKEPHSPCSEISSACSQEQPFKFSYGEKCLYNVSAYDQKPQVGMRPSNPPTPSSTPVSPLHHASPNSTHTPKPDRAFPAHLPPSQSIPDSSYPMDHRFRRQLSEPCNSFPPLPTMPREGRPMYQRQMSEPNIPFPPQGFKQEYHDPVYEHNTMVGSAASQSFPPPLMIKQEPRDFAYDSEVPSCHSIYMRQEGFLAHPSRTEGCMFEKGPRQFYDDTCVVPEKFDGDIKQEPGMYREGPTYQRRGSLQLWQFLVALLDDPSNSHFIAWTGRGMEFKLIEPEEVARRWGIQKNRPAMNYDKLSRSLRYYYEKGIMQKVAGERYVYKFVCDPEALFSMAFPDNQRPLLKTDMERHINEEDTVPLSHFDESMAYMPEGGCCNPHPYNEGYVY
# Outline: as §1
Sequence,binding signal (FLI1),binding signal (ELK1),binding signal (GABPA),binding signal (ERG),binding signal (ELF1),binding signal (EHF),binding signal (SPI1),binding signal (SPIB),binding signal (ELK3),binding signal (FEV),binding signal (ETV5),binding signal (SPIC),binding signal (ELF4),binding signal (ELK4),binding signal (ETV2),binding signal (ELF3),binding signal (ETV1)
CATGGT,"1.25 fold enrichment (6-mer frequency, TF over GST control)","1.29 fold enrichment (6-mer frequency, TF over GST control)","1.29 fold enrichment (6-mer frequency, TF over GST control)","1.38 fold enrichment (6-mer frequency, TF over GST control)","1.21 fold enrichment (6-mer frequency, TF over GST control)","1.22 fold enrichment (6-mer frequency, TF over GST control)","1.27 fold enrichment (6-mer frequency, TF over GST control)","1.26 fold enrichment (6-mer frequency, TF over GST control)","1.3 fold enrichment (6-mer frequency, TF over GST control)","1.08 fold enrichment (6-mer frequency, TF over GST control)","1.24 fold enrichment (6-mer frequency, TF over GST control)","1.39 fold enrichment (6-mer frequency, TF over GST control)","1.32 fold enrichment (6-mer frequency, TF over GST control)","1.32 fold enrichment (6-mer frequency, TF over GST control)","1.13 fold enrichment (6-mer frequency, TF over GST control)","1.35 fold enrichment (6-mer frequency, TF over GST control)","1.29 fold enrichment (6-mer frequency, TF over GST control)"
TGTCCG,"1.47 fold enrichment (6-mer frequency, TF over GST control)","1.42 fold enrichment (6-mer frequency, TF over GST control)","1.48 fold enrichment (6-mer frequency, TF over GST control)","1.58 fold enrichment (6-mer frequency, TF over GST control)","1.41 fold enrichment (6-mer frequency, TF over GST control)","1.42 fold enrichment (6-mer frequency, TF over GST control)","1.2 fold enrichment (6-mer frequency, TF over GST control)","1.56 fold enrichment (6-mer frequency, TF over GST control)","1.39 fold enrichment (6-mer frequency, TF over GST control)","1.61 fold enrichment (6-mer frequency, TF over GST control)","1.61 fold enrichment (6-mer frequency, TF over GST control)","1.36 fold enrichment (6-mer frequency, TF over GST control)","1.41 fold enrichment (6-mer frequency, TF over GST control)","1.32 fold enrichment (6-mer frequency, TF over GST control)","1.29 fold enrichment (6-mer frequency, TF over GST control)","1.48 fold enrichment (6-mer frequency, TF over GST control)","1.6 fold enrichment (6-mer frequency, TF over GST control)"
